This is an account of results in PubChem BioAssay.

The nature of assay [1]: small molecules captured by biotinylated probe aFSTL3 – biochemical, small-molecule microarray, fluorescence 635/667, stem cell growth factor project, primary screen (AID 1064).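 Note: measures binding of the biotinylated anti-FSTL3 antibody to printed compounds.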 As to conditions: higher = more signal.
Assay [2] in a line: binders from COS7 lysate, DM2A8 probe, primary screen, torsin A project, cell lysate, small-molecule microarray, fluorescence 635/667 (AID 1065). As to conditions: higher = more signal, COS7 lysate expressing mutant human TOR1A.
Assay [3] can be described thus: small molecules captured by biotinylated probe aFGF2 – biochemical, small-molecule microarray, fluorescence 635/667, stem cell growth factor project, primary screen (AID 1067).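 Note: measures binding of biotinylated aFGF2 protein to printed compounds on slides; z-score merges feature fluorescence and signal-to-noise across triplicate slides.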 As to conditions: higher = more signal.
Assay [4] is described as follows: small molecules captured by biotinylated probe aFGF10 – biochemical, small-molecule microarray, fluorescence 635/667, stem cell growth factor project, primary screen (AID 1071).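 Note: score merges 667 nm spot intensity and signal to noise from triplicate slides.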 As to conditions: higher = more signal.
In assay [5] the target is Neurogenic locus notch homolog protein 2 (Homo sapiens) (UniProt Q04721). Put plainly: small molecules binding Notch2 protein – biochemical, small-molecule microarray, 635 nm fluorescence, stem cell growth factors, primary screen (AID 1073). Conditions: higher = more signal.
In assay [6] the target is Pro-neuregulin-1, membrane-bound isoform (Homo sapiens) (UniProt Q02297). Put plainly: small molecules binding neuregulin-1 protein – biochemical, small-molecule microarray, fluorescence 635/667, psychiatric disease protein project, primary screen (AID 1075).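 Note: score combines 667 nm spot fluorescence with signal to noise.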 Conditions: NRG1 binding, 635 nm fluorescence, higher = more signal.
In assay [7] the test system is Neuregulin-1 EGF-like domain. As to the kind of experiment: small molecules binding NRG1 EGF domain – biochemical, small-molecule microarray, 635 nm fluorescence, primary screen (AID 1081).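 Note: binding of the protein to compounds printed on small-molecule microarray slides.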 As to conditions: higher = more signal.
The nature of assay [8]: FRG1 expression reporter modulators in myotubes – cell-based, C2C12 myotubes, firefly/Renilla luciferase, luminescence, FRG1 inhibition for FSHD, primary screen (AID 1084). As to conditions: FRG1 promoter luciferase, higher = more signal, called active from +8 up or from −8 down.
Assay [9] is described as follows: small molecules captured by biotinylated probe aFST – biochemical, small-molecule microarray, fluorescence 635/667, stem cell growth factor project, primary screen (AID 1086).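 Note: score merges 667 nm fluorescence with signal-to-noise of each printed compound spot.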 Conditions: higher = more signal.
A short description of assay [10]: binders of probe aHhip on microarray, primary screen, stem cell growth factor project, biochemical, small-molecule microarray, fluorescence 635/667 (AID 1087).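 Note: score merges spot fluorescence at 667nm with spot signal to noise ratio.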 Conditions: higher = more signal.
The test system of assay [11] is PRMT1 (protein arginine N-methyltransferase 1). As to the kind of experiment: small molecules binding arginine methyltransferase PRMT1 – biochemical, small-molecule microarray, 635 nm fluorescence, primary screen (AID 1088).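 Note: binding of Prmt1 protein to compounds spotted on small-molecule microarray slides.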 As to conditions: higher = more signal.
Assay [12] in a line: growth effects on S. cerevisiae YJM789 – YJM789 clinical isolate, OD600, 24 h, basal, primary screen (AID 1089).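 Note: growth of clinical yeast isolate S. cerevisiae YJM 789 seeded 1000 cells per well; test concentration not given here.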 As to conditions: higher = more signal, called active from +8 up or from −8 down.
Assay [13] is described as follows: S. pombe growth modifiers, basal conditions – strain 972, OD600, 24 h, no modulator, primary screen (AID 1090).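 Note: basal condition with compound alone and no growth modifier present; test concentration not given here.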 Conditions: S. pombe 972 growth, higher = more signal, called active from +8 up or from −8 down.
Assay [14] can be described thus: budding yeast growth modifiers under rapamycin – strain BY4716, OD600, 96 h, primary screen (AID 1091). Note: test concentration not given here. Conditions: S. cerevisiae BY4716 + rapamycin, higher = more signal, called active from +8 up or from −8 down.
Assay [15] has as its target Torsin-1A-interacting protein 2 (Homo sapiens) (UniProt Q8NFQ8). Put plainly: small molecules binding lysate-expressed LULL1 – cell lysate, human LULL1 lysate, 635/667 nm fluorescence, primary screen (AID 1092).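 Note: probe is lysate of COS7 cells overexpressing human LULL1; score merges per-feature 667 nm fluorescence with signal-to-noise.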 As to conditions: small-molecule microarray, hLULL1 lysate binding, 635 nm fluorescence; higher = more signal.
A short description of assay [16]: optical density change of DRC41 E. coli – strain DRC41, OD650, 24 h, E. coli filamentation project, primary screen (AID 1093).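 Note: MC1000 strain lacking acrAB efflux and sulA so SOS filamentation is blocked; test concentration not given here.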 Conditions: E. coli DRC41 growth, higher = more signal, called active from +8 up or from −8 down.
Assay [17] can be described thus: probe aLefty2 binding to arrayed compounds – biochemical, biotinylated probe, 635/667 nm fluorescence, primary screen (AID 1094).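 Note: score merges spot fluorescence near 667 nm with spot signal-to-noise ratio.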 As to conditions: small-molecule microarray, higher = more signal.
Assay [18] concerns Noggin (protein binding on small-molecule microarray). As to the kind of experiment: small molecules binding Noggin protein – biochemical, 635/667 nm fluorescence, primary screen (AID 1095).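 Note: score merges 667 nm feature fluorescence with signal to noise over triplicate slides.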 As to conditions: 635 nm fluorescence, higher = more signal.
In assay [19] the target is Neurogenic locus notch homolog protein 3 (Homo sapiens) (UniProt Q9UM47). Put plainly: small molecules binding NOTCH3 protein – biochemical, 635/667 nm fluorescence, primary screen (AID 1096). As to conditions: small-molecule microarray, 635 nm fluorescence, higher = more signal.
The nature of assay [20]: probe aEGFR binding to arrayed compounds – biochemical, biotinylated probe, 635/667 nm fluorescence, primary screen (AID 1097).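 Note: probe is a biotinylated anti-EGFR antibody binding compounds printed on slides; score combines fluorescence near 667 nm and signal to noise of each spot.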 As to conditions: small-molecule microarray, higher = more signal.

Calls of active or inactive are those of the source.

Neurogenic locus notch homolog protein 3 (Homo sapiens), sequence (Q9UM47 whole entry, looked up): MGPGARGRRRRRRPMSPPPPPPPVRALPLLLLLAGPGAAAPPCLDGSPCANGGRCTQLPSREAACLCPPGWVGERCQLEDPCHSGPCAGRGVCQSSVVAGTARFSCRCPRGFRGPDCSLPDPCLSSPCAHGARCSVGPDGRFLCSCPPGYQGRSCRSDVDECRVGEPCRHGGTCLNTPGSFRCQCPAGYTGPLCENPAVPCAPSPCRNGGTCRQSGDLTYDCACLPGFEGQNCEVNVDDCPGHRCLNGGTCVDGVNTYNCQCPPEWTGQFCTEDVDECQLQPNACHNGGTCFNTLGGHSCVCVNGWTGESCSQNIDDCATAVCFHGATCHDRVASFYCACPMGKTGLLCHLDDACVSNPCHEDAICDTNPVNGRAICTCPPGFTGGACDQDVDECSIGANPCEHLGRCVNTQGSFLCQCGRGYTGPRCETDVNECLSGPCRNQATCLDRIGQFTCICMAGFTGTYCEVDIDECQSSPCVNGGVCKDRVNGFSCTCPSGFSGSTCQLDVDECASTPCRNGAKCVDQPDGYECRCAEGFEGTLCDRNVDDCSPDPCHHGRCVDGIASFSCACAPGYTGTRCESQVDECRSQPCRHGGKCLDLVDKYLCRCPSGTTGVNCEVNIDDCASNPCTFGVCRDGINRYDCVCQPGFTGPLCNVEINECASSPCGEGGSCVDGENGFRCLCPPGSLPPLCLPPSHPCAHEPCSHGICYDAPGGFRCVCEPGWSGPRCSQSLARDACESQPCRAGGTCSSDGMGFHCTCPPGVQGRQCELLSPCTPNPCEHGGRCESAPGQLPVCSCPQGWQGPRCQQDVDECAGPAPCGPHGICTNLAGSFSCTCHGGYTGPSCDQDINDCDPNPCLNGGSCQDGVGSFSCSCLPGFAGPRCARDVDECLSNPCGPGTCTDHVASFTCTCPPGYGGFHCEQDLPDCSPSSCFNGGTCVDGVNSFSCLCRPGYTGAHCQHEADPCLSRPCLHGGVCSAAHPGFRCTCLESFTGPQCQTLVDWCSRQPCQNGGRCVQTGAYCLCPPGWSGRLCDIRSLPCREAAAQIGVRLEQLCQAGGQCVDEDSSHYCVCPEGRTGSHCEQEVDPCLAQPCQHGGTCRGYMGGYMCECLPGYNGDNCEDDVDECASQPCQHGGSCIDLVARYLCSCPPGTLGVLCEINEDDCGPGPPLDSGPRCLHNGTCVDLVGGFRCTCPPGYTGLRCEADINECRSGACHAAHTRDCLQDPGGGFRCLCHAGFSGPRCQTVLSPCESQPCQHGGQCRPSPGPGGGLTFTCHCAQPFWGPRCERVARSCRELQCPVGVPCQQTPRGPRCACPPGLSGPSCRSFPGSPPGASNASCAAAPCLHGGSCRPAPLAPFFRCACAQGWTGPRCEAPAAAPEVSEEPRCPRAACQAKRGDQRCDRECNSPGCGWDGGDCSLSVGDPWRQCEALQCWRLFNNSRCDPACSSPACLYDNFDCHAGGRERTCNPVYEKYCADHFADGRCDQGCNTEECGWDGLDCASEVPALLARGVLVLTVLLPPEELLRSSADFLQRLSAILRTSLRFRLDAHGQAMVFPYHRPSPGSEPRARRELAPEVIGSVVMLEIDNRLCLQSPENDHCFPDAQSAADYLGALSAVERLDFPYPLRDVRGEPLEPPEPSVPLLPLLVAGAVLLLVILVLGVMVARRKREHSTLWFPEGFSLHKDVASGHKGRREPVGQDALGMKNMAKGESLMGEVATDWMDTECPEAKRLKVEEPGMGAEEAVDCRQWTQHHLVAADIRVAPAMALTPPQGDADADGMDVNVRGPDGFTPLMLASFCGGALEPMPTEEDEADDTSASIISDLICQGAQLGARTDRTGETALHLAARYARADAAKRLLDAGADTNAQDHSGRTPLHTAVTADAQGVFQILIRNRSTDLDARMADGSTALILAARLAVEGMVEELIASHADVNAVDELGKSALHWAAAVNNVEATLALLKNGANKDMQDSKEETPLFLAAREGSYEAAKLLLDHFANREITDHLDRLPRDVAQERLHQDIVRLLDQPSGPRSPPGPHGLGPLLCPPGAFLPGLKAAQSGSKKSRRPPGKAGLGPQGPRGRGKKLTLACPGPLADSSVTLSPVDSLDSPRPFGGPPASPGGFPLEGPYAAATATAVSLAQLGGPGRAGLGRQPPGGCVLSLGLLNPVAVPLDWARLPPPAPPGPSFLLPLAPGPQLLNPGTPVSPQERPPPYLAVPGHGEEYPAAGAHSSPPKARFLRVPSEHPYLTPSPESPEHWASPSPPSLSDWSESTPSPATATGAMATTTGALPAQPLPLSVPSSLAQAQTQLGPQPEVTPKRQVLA
Pro-neuregulin-1, membrane-bound isoform (Homo sapiens), sequence (Q02297 whole entry, looked up, the tested form may be a part, canonical isoform): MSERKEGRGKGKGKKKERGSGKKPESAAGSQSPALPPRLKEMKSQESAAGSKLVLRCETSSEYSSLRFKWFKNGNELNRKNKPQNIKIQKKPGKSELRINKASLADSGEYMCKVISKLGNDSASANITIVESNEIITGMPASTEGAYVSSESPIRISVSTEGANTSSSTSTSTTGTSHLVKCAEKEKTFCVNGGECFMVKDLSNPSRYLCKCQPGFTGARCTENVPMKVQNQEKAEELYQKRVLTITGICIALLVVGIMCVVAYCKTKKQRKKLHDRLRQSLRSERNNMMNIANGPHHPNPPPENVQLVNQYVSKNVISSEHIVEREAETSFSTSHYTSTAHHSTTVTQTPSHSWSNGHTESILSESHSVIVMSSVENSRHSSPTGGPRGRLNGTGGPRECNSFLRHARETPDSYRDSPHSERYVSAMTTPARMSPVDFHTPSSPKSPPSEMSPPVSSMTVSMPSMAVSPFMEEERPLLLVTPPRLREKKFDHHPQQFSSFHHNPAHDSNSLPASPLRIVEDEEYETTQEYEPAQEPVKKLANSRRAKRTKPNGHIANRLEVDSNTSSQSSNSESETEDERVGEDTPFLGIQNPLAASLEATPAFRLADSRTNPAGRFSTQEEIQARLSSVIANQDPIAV
Torsin-1A-interacting protein 2 (Homo sapiens), sequence (Q8NFQ8 whole entry, looked up): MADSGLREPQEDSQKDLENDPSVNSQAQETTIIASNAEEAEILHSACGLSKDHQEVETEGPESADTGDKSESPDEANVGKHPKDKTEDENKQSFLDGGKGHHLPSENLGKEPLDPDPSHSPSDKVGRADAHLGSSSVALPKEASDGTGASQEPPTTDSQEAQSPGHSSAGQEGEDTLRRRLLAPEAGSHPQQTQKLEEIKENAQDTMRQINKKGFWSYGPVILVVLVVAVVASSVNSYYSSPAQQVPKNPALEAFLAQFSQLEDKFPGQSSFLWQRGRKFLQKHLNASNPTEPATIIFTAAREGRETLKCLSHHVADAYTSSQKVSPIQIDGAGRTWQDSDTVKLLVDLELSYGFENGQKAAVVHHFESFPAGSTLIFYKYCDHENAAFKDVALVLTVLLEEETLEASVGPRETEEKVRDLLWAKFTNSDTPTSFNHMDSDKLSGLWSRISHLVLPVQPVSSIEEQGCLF

Consider `CC[C@H]1C2=C3C(CC[C@H]4C(OCc5ccc(F)cc5C(F)(F)F)OC[C@](C)([C@@H]34)N(C(=O)OC(C)(C)C)C2)C2COC(=O)OCC21` (stereo not given in full), for which the composite z-score in [1] was 0.0488; in assay [2], -0.377; in assay [3], 0.0246; in assay [4], 0.112; in assay [5], 1.25; in [6], 1.47. Besides, the composite z-score in assay [7] is 0.874; in [9], 1.73; in [10] it was -0.0047; in [11], 0.254; in [15] it was 3.34; in assay [17], 0.375. Moreover, the composite z-score is -0.581 in assay [18], 1.1 in assay [19] and -0.117 in assay [20]. The z-score in [8] is 1.82 (inactive); in assay [12], 0.416 (inactive); in assay [13], 1.13 (inactive); in assay [14] it was 0.896 (inactive); in assay [16], -1.81 (inactive).
With `COC(=O)Cn1c(C(=O)N2CCCC2)cc2c1C[C@H]1CN(C(=O)c3ccccc3)[C@@](Cc3ccc(F)cc3)(C(=O)OC)[C@@H]21`, the composite z-score in assay [1] was -0.366; in [2] it was 0.281; in assay [3], -0.0329; in assay [4] it was 0.0839; in [5], 0.358; in assay [6] it was 2. The composite z-score in assay [7] is 1.07; in assay [9], 0.131; in assay [10] it was 0.0845; in assay [11] it was -0.533; in [15], 2.03; in [17] it was -0.0199. The composite z-score in assay [18] is -0.405; in assay [19] it was -0.251; in assay [20] it was -0.363. Also, the z-score in assay [8] is -0.566 (inactive); in assay [12], -1.98 (inactive); in assay [13], 0.562 (inactive); in assay [14] it was -1.24 (inactive); in assay [16], 0.782 (inactive).
For `COc1ccc([Si](C)(C)[C@@H]2[C@@H](CCO)O[C@]3(C(=O)N(Cc4cccc(N5C(=O)c6ccccc6Oc6ccccc65)c4)c4ccccc43)[C@H]2C)cc1`, the composite z-score was 0.393 in [1]; 0.123 in [2]; -0.134 in assay [3]; -0.173 in assay [4]; -0.571 in [5]; 0.536 in assay [6]. Also, the composite z-score in assay [7] was 0.602; in [9] it was 0.0472; in [10], -0.134; in assay [11], 1.17; in assay [15], 1.46; in [17], -0.0666. In addition, the composite z-score in [18] is -0.224; in assay [19], 0.0578; in [20], -0.281. Moreover, the z-score in assay [8] is 0.133 (inactive); in assay [12], 2.79 (inactive); in [13], -0.483 (inactive); in [14] it was 36.9 (active); in assay [16], 1.21 (inactive).
Turning to `C=CCNC(=O)[C@H]1[C@@H]2C(=O)O[C@@H](c3ccccc3)[C@@H](c3ccccc3)N2[C@@H](c2ccccc2OCCO)[C@]12C(=O)N(C(=O)OCCOC)c1ccc(C#CC3=CCCCC3)cc12`, the composite z-score in [1] was found to be 1.13; in [2], 0.698; in assay [3], 0.032; in assay [4], 0.44; in assay [5] it was 1.5; in assay [6], 0.791. Besides, the composite z-score was 1.33 in [7]; 0.877 in assay [9]; -0.0022 in assay [10]; 1.55 in assay [11]; 2.38 in assay [15]; 0.304 in [17]. For the same molecule, the composite z-score in assay [18] came out at 0.843; in assay [19], 1.05; in [20] it was 0.34. Moreover, the z-score in assay [8] is -1.89 (inactive); in [12], 1.85 (inactive); in assay [13] it was -1.02 (inactive); in assay [14], 4.29 (inactive); in assay [16], 1.23 (inactive).
In the case of `C=CCN1C(=O)[C@@]2(CCC(=O)OC(C)(C)C)N=C(c3ccc(OCCCO)cc3)O[C@H]2c2ccccc21`, the composite z-score in [1] was 0.324; in assay [2], 0.198; in [3] it was 0.0698; in assay [4], 0.0883; in [5] it was 0.724; in [6], 0.82. For the same molecule, the composite z-score in assay [7] is 1.21; in [9], 0.278; in assay [10], -0.195; in assay [11] it was 1.47; in assay [15], 2.71; in [17], 0.107. Further, the composite z-score was 1.24 in [18], 1.09 in assay [19] and -0.146 in [20]. The z-score in assay [8] was -2.47 (inactive); in assay [12], -1.89 (inactive); in [13], -5.84 (inactive); in assay [14], 1.44 (inactive); in [16] it was 0.784 (inactive).
In the case of `COC(=O)C[C@H]1O[C@]2(C(=O)N(C)c3ccccc32)[C@@H](C)[C@@H]1[Si](C)(C)c1ccc(C)cc1`, the composite z-score was -0.361 in assay [1]; 0.285 in assay [2]; 0.033 in [3]; 0.453 in [4]; 0.778 in assay [5]; 0.274 in assay [6]. The composite z-score in [7] is 0.815; in assay [9] it was 0.512; in assay [10], 0.28; in assay [11], 1.12; in assay [15] it was 0.797; in assay [17], -0.137. The figures for the composite z-score in [18], in assay [19] and in assay [20] were 1.27, 0.989 and -0.0674, respectively. Also, the z-score in assay [8] is -2.37 (inactive); in assay [12], -0.421 (inactive); in [13], -11.3 (active); in assay [14], -0.673 (inactive); in [16], 2.17 (inactive).
In the case of `CC(C)c1ccc(NN2C(C(O)c3ccco3)C=CC3C(=O)N(c4ccccc4)C(=O)C32)cc1` (stereo not given), the composite z-score was found to be 0.447 in assay [1]; 0.334 in assay [2]; 0.106 in [3]; 0.677 in [4]; 1.71 in assay [5]; 1.46 in assay [6]. Besides, the composite z-score in assay [7] is 1.2; in assay [9], 1.34; in assay [10], -0.0606; in [11] it was 1.57; in [15], 3.27; in [17], 0.0997. For the same molecule, the composite z-score was 0.18 in assay [18], 1.02 in assay [19] and 0.0308 in [20]. Besides, the z-score was -1.22 (inactive) in assay [8]; 0.61 (inactive) in assay [12]; 0.431 (inactive) in assay [13]; -0.419 (inactive) in assay [14]; -0.577 (inactive) in assay [16].
Take `COCCCNC(=O)[C@@]1(Sc2ccc(C)cc2)CC(=O)N(C2Cc3ccccc3C2)[C@@H]1c1ccc(CO)cc1I`: the composite z-score in [1] was 0.926; in [2], -0.247; in assay [3] it was -0.156; in [4], -0.379; in assay [5] it was -1.02; in assay [6] it was 1.12. Moreover, the composite z-score in assay [7] was -0.447; in assay [9], -0.926; in assay [10], -0.294; in assay [11], -0.649; in assay [15] it was -0.165; in assay [17], -0.0441. Moreover, the composite z-score in [18] is -1.39; in assay [19], -1.16; in [20] it was -0.251. Moreover, the z-score in assay [8] was -0.703 (inactive); in [12], -0.881 (inactive); in [13], -1.79 (inactive); in assay [14], 1.43 (inactive); in [16], -0.421 (inactive).
Regarding `C[C@H]1ON(c2ccc(C(=O)OC(C)(C)C)cc2)[C@@H](c2ccc(O)cc2)[C@@H]1C(=O)N1C(=O)OC[C@@H]1c1ccccc1`, the composite z-score was -0.565 in [1]; -0.156 in assay [2]; -0.117 in assay [3]; 0.686 in [4]; 1.42 in assay [5]; 0.464 in assay [6]. In addition, the composite z-score is 1.15 in assay [7]; 0.184 in [9]; -0.0022 in assay [10]; 1.51 in [11]; 1.69 in assay [15]; -0.33 in [17]. Moreover, the composite z-score is 0.819 in assay [18], 1.05 in [19] and -0.0315 in assay [20]. The z-score is -0.308 (inactive) in assay [8]; 0.657 (inactive) in assay [12]; -1.95 (inactive) in assay [13]; 31.6 (active) in assay [14]; -0.661 (inactive) in assay [16].
